Dicer inh = inhibitors of human Dicer processing of pre-microRNA | Q9UPY3 | cat-ELCCA pre-miR-21 Dicer processing, chemiluminescence; hits give high values | z-score at 25 µM | 6% of 47,000 active; in the data active = z-score above about 3, passing the limit was not always enough;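 note: higher signal means more uncleaved substrate so more Dicer inhibition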
Target sequence (Q9UPY3 whole entry, looked up): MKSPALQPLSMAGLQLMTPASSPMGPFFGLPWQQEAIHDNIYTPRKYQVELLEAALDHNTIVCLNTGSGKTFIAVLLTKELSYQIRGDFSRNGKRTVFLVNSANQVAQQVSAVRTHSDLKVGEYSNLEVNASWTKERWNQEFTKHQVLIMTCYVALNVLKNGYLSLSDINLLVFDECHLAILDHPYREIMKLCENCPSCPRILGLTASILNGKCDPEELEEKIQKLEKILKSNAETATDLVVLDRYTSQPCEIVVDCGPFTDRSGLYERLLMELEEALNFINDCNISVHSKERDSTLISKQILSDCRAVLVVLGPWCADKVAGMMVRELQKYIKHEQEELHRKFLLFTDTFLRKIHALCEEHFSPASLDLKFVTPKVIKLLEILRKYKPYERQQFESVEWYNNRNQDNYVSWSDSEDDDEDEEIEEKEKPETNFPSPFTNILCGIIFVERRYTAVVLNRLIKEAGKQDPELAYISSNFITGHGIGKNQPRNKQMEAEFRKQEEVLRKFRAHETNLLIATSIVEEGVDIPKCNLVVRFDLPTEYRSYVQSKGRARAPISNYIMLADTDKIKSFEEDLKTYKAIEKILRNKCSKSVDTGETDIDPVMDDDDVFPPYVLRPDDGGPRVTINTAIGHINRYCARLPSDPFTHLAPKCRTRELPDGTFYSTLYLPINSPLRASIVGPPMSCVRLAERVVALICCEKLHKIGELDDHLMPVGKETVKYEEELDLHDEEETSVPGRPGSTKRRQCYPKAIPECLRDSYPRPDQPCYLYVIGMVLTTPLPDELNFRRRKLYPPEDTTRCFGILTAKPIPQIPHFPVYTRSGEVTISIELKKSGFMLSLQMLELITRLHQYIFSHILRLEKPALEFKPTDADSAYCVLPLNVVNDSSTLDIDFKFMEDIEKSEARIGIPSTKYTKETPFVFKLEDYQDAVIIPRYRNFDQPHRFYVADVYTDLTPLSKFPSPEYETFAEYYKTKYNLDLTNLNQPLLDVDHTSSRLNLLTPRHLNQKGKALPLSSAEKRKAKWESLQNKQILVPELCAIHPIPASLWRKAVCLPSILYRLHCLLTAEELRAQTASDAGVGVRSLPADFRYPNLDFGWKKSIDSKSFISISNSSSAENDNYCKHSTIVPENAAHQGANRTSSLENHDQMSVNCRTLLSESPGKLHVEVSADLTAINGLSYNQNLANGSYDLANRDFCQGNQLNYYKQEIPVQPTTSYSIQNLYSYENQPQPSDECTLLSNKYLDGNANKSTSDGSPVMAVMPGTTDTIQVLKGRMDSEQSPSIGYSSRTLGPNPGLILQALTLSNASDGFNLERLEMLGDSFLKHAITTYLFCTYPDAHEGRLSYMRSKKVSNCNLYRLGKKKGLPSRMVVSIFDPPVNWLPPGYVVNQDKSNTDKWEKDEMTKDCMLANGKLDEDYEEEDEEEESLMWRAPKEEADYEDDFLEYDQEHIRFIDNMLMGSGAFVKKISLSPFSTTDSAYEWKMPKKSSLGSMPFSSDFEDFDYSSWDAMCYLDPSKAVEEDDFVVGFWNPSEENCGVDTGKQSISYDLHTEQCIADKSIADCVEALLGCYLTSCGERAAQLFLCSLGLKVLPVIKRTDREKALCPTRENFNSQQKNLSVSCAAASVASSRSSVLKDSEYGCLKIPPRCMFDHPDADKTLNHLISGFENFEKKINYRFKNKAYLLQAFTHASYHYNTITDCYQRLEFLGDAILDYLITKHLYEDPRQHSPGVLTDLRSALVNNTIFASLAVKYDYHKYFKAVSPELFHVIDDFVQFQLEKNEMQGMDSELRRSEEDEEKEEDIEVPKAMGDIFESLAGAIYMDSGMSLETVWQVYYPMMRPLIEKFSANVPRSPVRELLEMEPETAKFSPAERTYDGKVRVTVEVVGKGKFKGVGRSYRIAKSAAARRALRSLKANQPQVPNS
Large screens that a line does not name were inactive. The entries come from a sample that favours hits as a whole.

CCn1c2c(c(=O)[nH]c1=O)C(c1cccc(OC)c1)C1=C(N2)c2ccccc2C1=O (configuration not stated)	none
CSc1ccc(/C=C(\C#N)S(=O)(=O)c2ccc(Cl)cc2Cl)s1	none
CC1(C)CC(=O)C2=C(C1)Nc1ncnn1C2c1ccc(O)cc1 (configuration not stated)	none
COCCCN1C(=O)C(=O)/C(=C(\O)c2ccc(F)cc2)C12C(=O)N(C)c1ccccc12 (configuration not stated)	none
O=C1c2ccccc2C(=O)N1CNc1ccc(Oc2ccccc2)cc1	Dicer inh 3.8
Cc1sc2nc(C)n(N)c(=O)c2c1C	none
Cc1ccc(S(=O)(=O)NC(=O)NCCNc2ncc(C(F)(F)F)cc2Cl)cc1	none
CC(CCC(=O)NCC(=O)O)C1CCC2C3C(O)CC4CC(O)CCC4(C)C3CC(O)C12C (configuration not stated)	none
COc1ccccc1C1CC(=O)C2=C(C1)NC(C)=C(C(=O)OC(C)C)C2c1coc2ccccc2c1=O (configuration not stated)	none
COc1cccc(Cc2nnc(-c3ccc4c(c3)OCO4)o2)c1	none
Cn1c2c(c(=O)n(C)c1=O)CN(C1CC1)CN2	none
CCOC(=O)c1cnc(C(F)(F)F)nc1NNC(=O)c1ccc(Cl)cc1	Dicer inh 3.2
COC(=O)C1=C(C)NC2=C(C(=O)CC(C)(C)C2)C1c1cc2c(cc1Br)OCO2 (configuration not stated)	none
Cc1cc(O)ccc1Nc1nc(-c2ccccn2)cs1	Dicer inh 5.38
O=C(Nc1nc2ccsc2c(=O)s1)c1ccco1	none
O=C(Nc1ccccc1)c1ccc(Cl)c(Cl)c1	none
CN(C)c1nc(NC(C)(C)C)nc(Oc2ccc(=O)[nH]n2)n1	none
Cn1cnnc1SCC(=O)Nc1nc2ccccc2s1	none
CN1CC2CCC1C[C@H](NC(=O)c1ccccc1)C2 (some centres not stated)	none
C[C@]12CC[C@@H](O)CC1CCC1C2CC[C@](C)(C(=O)O)C1/C=C1/Nc2ccccc2C1=O (some centres not stated)	none
COc1cccc(C(=O)CN2C(=O)/C(=C/c3ccco3)N=C2c2ccccc2)c1	none
CN1CCN(Cc2c(O)ccc3c(=O)c(-c4ccccc4)c(C(F)(F)F)oc23)CC1	none
CN(C)S(=O)(=O)c1ccc2c(c1)oc(=O)c1cc(S(=O)(=O)N(C)C)ccc12	none
CCOC(=O)c1nnn2c1nc(N1CCN(C)CC1)c1ccccc12	none
COC(=O)C(Cc1ccccc1)NC(C)=O (configuration not stated)	none
CCSCCOC(=O)C1=C(C)NC2=C(C(=O)CCC2)C1c1ccc(F)cc1 (configuration not stated)	Dicer inh 6.4
Cc1ccc(N2C(=O)C3C4C=CC(C4)C3C2=O)nc1 (configuration not stated)	none
CCOc1ccc(C(=O)Cn2c(C)[n+](C)c3ccccc32)cc1	none
COc1ccc(C2=Nc3ccccc3SC(c3ccccc3)C2)c(O)c1 (configuration not stated)	none
Cc1ccc(S(=O)(=O)Nc2cccc3cccc(Br)c23)cc1	Dicer inh 3.13
Cc1nc(C)c(-c2csc(Nc3ccc(O)cc3C)n2)s1	none
COc1ccc2c(=O)cc(-c3ccccc3)oc2c1	none
Fc1ccc(-c2cn3cc(Cc4ccc(Br)cc4)sc3n2)cc1	Dicer inh 3.42
CCOC(=O)c1ccc2nsnc2c1	none
COc1cc(/C=N/NC(=O)c2ccccc2N)cc(OC)c1OC	Dicer inh 3.3
Cc1onc(-c2c(Cl)cccc2Cl)c1C(=O)O/N=C(\N)CN1CCSCC1	none
Cc1ccc(C(=O)Oc2ccc3oc(=O)sc3c2)cc1	Dicer inh 5.1
Cc1ccc(S(=O)(=O)NC(=O)NCC(OC(=O)NS(=O)(=O)c2ccc(C)cc2)c2ccccc2)cc1 (configuration not stated)	none
CCOC(=O)/C(N=Nc1ccccc1)=C(\C)O	none
O=C(Oc1ccc2oc(=O)sc2c1)c1ccc(Br)cc1	none
COc1ccc(C2CC(=O)C3=C(C2)Nc2ccccc2NC3c2ccc(Cl)cc2)cc1 (configuration not stated)	none
Cc1nnc(SCC(=O)Nc2ccc(F)cc2F)s1	none
O=C(c1cc2n(n1)C(C(F)(F)F)CC(c1ccc(Br)cc1)N2)N1CCOCC1 (configuration not stated)	Dicer inh 5
N#Cc1c(-c2cccs2)oc(N)c1-c1ccc(Cl)cc1Cl	none
Cc1ccc2c(=O)c(C(=O)c3ccccc3Cl)coc2c1	Dicer inh 3.8
O=C(Oc1ccc2c(=O)ccoc2c1)c1ccc(Cl)cc1Cl	none
COc1cccc(-c2nnc(SCc3ccc(Br)cc3)o2)c1	none
Cc1ccc(C(=O)O)cc1N1C(=O)CCC1=O	Dicer inh 4.7
O=C(O)C12CC3CC(C1)CC(C(F)(F)C(F)C(F)(F)F)(C3)C2 (configuration not stated)	none
CCCCOC(=O)n1c(=O)oc2ccccc21	Dicer inh 6.6
Cc1cc(C)c(C#N)c(SCc2ccc(Cl)cc2)n1	none
O=C(CSc1nc(C(F)(F)F)cc(=O)[nH]1)c1ccc(Cl)cc1	none
COC(=O)c1cnc(N/N=C\c2ccc(C(F)(F)F)cc2)nc1C(F)(F)F	none
CC1OC(=O)N(c2cc(Cl)cc(Cl)c2)C1=O (configuration not stated)	none
Clc1ccc(CSc2ncc(-c3ccc(Cl)cc3)[nH]2)cc1	none
O=c1cc(CSc2ccc(Cl)cc2)nc(N2CCN(Cc3ccc4c(c3)OCO4)CC2)[nH]1	none
Fc1ccc(/C=N/Nc2nc(-c3ccccc3)cs2)cc1	Dicer inh 6.8
Cc1ccc(C(=O)Nc2ccc(Oc3ccc(NC(=O)c4ccc(C)cc4)cc3)cc2)cc1	none
OC1(c2ccc(Cl)cc2)CCN(Cc2cn[nH]c2-c2ccccc2)CC1	none
CCN1C(=O)C2(/C(=C(/O)c3ccc(C)cc3)C(=O)C(=O)N2CCCN2CCOCC2)c2ccccc21 (configuration not stated)	none
O=S(=O)(c1ccc(Cl)cc1)N1CCc2sccc2C1c1ccc(Cl)cc1 (configuration not stated)	none
CC(=O)NC(Nc1ccccc1C)(C(F)(F)F)C(F)(F)F	none
CCOC(=O)CSc1cc(-n2cccc2)c(Cl)cc1[N+](=O)[O-]	none
Cc1ccc(C)c(C(=O)CC2(O)C(=O)Nc3ccccc32)c1 (configuration not stated)	none
S=c1[nH]nc(-c2ccncc2)n1Cc1ccccc1	none
NS(=O)(=O)c1ccc(Sc2cccs2)s1	none
C/C(Nc1ccc(F)cc1)=C1/CCOC1=O	Dicer inh 3.2
CCC(CO)NC(=S)Nc1c(C)cc(C)cc1C (configuration not stated)	none
Cn1nc(-c2ccccc2)cc1NC(=O)Nc1ccc(OCc2ccccc2)cc1	none
CCCCCOc1ccc(N2C(=O)C3C4C=CC(CC4)C3C2=O)cc1 (configuration not stated)	none
O=C1C(=O)N(CCCn2ccnc2)C(c2ccco2)/C1=C(\O)c1ccc(Cl)cc1 (configuration not stated)	none

Source: PubChem BioAssay
